Among the data in the supplement of paper PMC6555819 are PBM binding z-score values, retold here.

The test has as its system VDR:RXRa (NR concentration 270 nM, RXRa partner concentration 90 nM). Nature of the test: PBM binding z-score (relative to random genomic background probes); higher = stronger binding; sequences stand for … in GC…GCGATTGACAGCGTAGAATGAAGG
As for the experimental part: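 Protein-binding microarray (Agilent 4x180K custom design, double-stranded 60-nt probes: 5' GC cap, 34-nt variable region, 24-nt constant primer region; full probe sequence given). Purified or IVT nuclear receptor:RXRα heterodimers (3:1 NR:RXRα, mostly 270:90 nM) or homodimers were incubated for 1 h in PBS with 2% milk and no ligand, then detected with Alexa488 antibodies. Fluorescence from o1-orientation probes (~5 replicates averaged) was converted to z-scores against 500 random hg19 background probes. Variable regions are seed direct-repeat (DR0–DR5) sites, all their single-nucleotide variants and half-site ablations.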
Take ACTATTAGTTGAGACGCGGGCAACCGATAGGTTG: the PBM binding z-score was -0.235.
With GCTAGCAGGCCTTTTGGGTCACTCAATGACGGGC the figure was -0.0926; with AGAATGTGGTTATTAAGATCAGGGAATTGCGGTC, 0.251.
With GCTGCTAGGTCAACTGATGATCAGCTAAAGCTCG the figure was 1.38; with AGAACGAGGGCACGCTGAGTTGAAAGCAGAGTAG, 2.29.
For TCGAGTAGGTTACCAAAGGGGCATTCAGCTTTCT the value was 0.89.
As to GCAGACAAGTGAAACGCAGGTAACTCAGGGTGGC, the PBM binding z-score is -0.581.
For CGTCCAAGGTCAAGGTCAGCGAAAGAGACTCGAA the value was 4.97; for TTACCAAGGTGAGCTTAGGTCGTTGATCCAACTC, 0.561; for TGTATTAGTTGAAGGGCAACCGACGAGTCCGTTT, 0.926.
TCTTGTAGATCAATAGAGGTTAAGAATGTGCGCT gave a PBM binding z-score of 1.27.
As for ACTTACGGGTCAACGAGGTTGTAGCACGCGTATA, the PBM binding z-score came to 7.54.
In the case of GGAACGAGGGCTAAGTTGATAGCATCTGTCGACG, the PBM binding z-score is -0.701.
With GCTAGCAGGCCATTTGGCTCACTCAATGACGGGC the figure was -0.942; with ACTATTAGTTGAGACGAGGGCAACCGATAGGTTG, 0.889; with TAGCCTAGGTCATTGGGCCGGTATAGTACGCATC, 2.11.
For ATACCAAGGTGATCGTGAGGTCGTTGATACTAAC the value was 3.23; for ATATGTATGTTATCGGGTCATTCAGTTTGCGCAT, 4.9.
TTACCAAGGTGAGCTGAGGGCGTTGATCCAACTC: the PBM binding z-score stood at 1.89.
In turn, TATACAGGGACAAAGGCCAGAGTACGAATGTCGA showed a PBM binding z-score of 0.123.
With CCTTACGGGTCACGGACAGGTTATAGCATTTGGA the figure was 4.74; with CGAACTAGGTCAGAACAGGACAGTGAGGGATGAT, 0.739; with ACTAGCAGGCCCAGGGTCACTCAAGATTAGTCCG, 2.19.
For ATCTATAGGTAAAGATAGTTCAGTGAATGCAAAT the value was 1; for ATCGAGAGGTCGAAGGTGAGTATACCCACCCGAA, 2.42; for CGAACTAGGTCATTGATAGGACAGTGAATAGTAA, 2.27.
With AGTCAAAGTTCATCTAGGTAACGTACGATATGCT the figure was 5.15.
Consider GCTATTAGTTGAGAGGGCAACCGAATGATTCTCG, for which the PBM binding z-score worked out at 0.311.
With GCTGCTAGGTCAGGTAGGTCAGCTAACGGGTACG the figure was 3.35; with ATATGTAGGTTAGCTGGGGTAATTCAGACTAGGC, 0.945; with TCGTATAGGTAAACAGGTGAAAGTCCGTAAGTTA, 0.883.
For the sequence TCTGGGAGGACACGAAGGTCAGAGCTTTCCAGAG, the PBM binding z-score amounted to 2.18.
For GCGTATAGGTAATACAAGGTGAAAGTCCGATTGT the value was 0.306; for AGTCAAAGTTCAGAACGAGGTAACGTAAAGCACG, 2.86; for CAAACTAGGTCACGAAAGGTCCAAGTCGAATGAC, 3.82.
With CCAGACAGGTGAAAGGTAACTGAGTCTGGTACGC the figure was 0.972; with AGTCAAAGCTCACTAGGTAACGTAAGATTCAGCT, -0.551.
CGTCCAAGGTCAGAGAGCTCAGTGAATGCCGAGT yielded a PBM binding z-score of 2.76.
For CCTATTAGTTGACCAGAAGGGCAACCGAAGCTCG the value was 0.596; for TCATAAAGGTAAATGCTAGGTGAAAGTCCGATCT, 0.918.
